Inhibition data for 100 molecules are collected here from PubChem BioAssay AID781 (Emory University Molecular Libraries Screening Center, 2007).

The term inhibition denotes the change of the read-out against control, counted positive when it falls.

SMILES strings stand for the structures. Screen size: about 220,000 compounds; about 1,600 (0.73%) were called active. This excerpt belongs to a sample that is enriched for actives. Unmarked numbers belong to inactive results.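 How the source made its calls: active means inhibition above about 70% (limit read from the data); inactive means the rest.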

For this assay, the target named is 14-3-3 protein zeta/delta (Bos taurus) (UniProt P63103). The experiment in a line: inhibitors of 14-3-3 zeta/Bad binding, primary screen, biochemical, TR-FRET, bovine 14-3-3 zeta (AID 781).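 Further: 0% = full 14-3-3 plus peptide FRET controls and 100% = background without 14-3-3.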 To be noted: TR-FRET 14-3-3zeta/Dy647-pBad peptide displacement, 1 h; at 21.7 µM; stronger effect = higher value. A general note: Time-resolved FRET reads energy transfer from a long-lived donor to a nearby acceptor.
Chain of 14-3-3 protein zeta/delta (Bos taurus) (P63103 whole entry, looked up): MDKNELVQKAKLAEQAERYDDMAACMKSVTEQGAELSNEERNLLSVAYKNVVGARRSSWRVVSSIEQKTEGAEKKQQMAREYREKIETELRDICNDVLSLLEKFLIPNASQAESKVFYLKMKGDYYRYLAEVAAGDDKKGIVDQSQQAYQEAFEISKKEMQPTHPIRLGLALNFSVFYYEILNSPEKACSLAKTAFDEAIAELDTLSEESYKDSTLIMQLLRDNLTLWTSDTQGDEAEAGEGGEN
Take `CC1CCC2(CC1)NC(=O)N(CC(=O)c1cccn1C)C2=O` (stereo not given): the inhibition is 73.9% (active).

As to `Cc1nc(SCC(=O)Nc2cc(C)on2)c2c3c(sc2n1)CCCC3`, the inhibition was -9.48%. Take `O=C(COc1ccccc1)NCCc1nc2ccccc2[nH]1`: the inhibition is -2.28%. The figure for `COc1ccc(NC(=S)N2CCc3cc(OC)c(OC)cc3C2)cc1` is -0.16%; for `Cc1nc(SCC(=O)Nc2cc(C)on2)c2c(C)c(C)sc2n1` it is 85.3% (active); for `COc1ccc(CC(=O)NCC(=O)N/N=C/c2cc(Br)ccc2OC)cc1` it is -0.33%. The figure for `Nc1nc(-c2sc3nc4c(cc3c2N)CCCC4)nc(N2CCOCC2)n1` is -13.9%; for `C=CCn1c(N)c(S(=O)(=O)c2cccs2)c2nc3ccccc3nc21` it is -4.17%.

For the molecule `O=C(c1ccc2c(c1)N(Cc1ccc(F)cc1)C(=O)c1ccccc1S2(=O)=O)N1CCN(c2ccccn2)CC1`, the inhibition was -4.43%.

Take `CNC(=O)NC(=O)CSc1nnc(-c2ccc(F)cc2)n1CC1CCCO1` (stereo not given): the inhibition is -19.5%. For the molecule `Cc1ccc2cc(C#N)c(NCCNC(=S)NCCCN3CCOCC3)nc2c1`, the inhibition is -9.87%. The result for `COc1ccc(N2CCN(Cc3nnc(-c4ccccc4)o3)CC2)cc1` reads -10.5%. The figure for `Fc1ccc(N2CCN(Cc3cnc(Oc4ccc(Br)cc4)s3)CC2)cc1` is -11.7%; for `CN(C)C(=O)c1coc2nc3ccccc3nc12` it is 1.09%; for `Cc1ccc2nc(NCCCNC(=O)c3cnccn3)c(C#N)cc2c1` it is 70.8% (active).

Consider `CCC1CO/C(=C(\C(=C(Cl)Cl)N2CCOCC2)[N+](=O)[O-])N1` (stereo not given), for which the inhibition was 93.7% (active). The result for `O=[N+]([O-])c1cccc(/C([O-])=C(/C(=S)Nc2ccccc2F)[n+]2ccccc2)c1` reads -7.84%; that for `Brc1cccc(-c2nnc3n2CCC3)c1`, -2.99%; that for `CN(CC(=O)N1CCN(c2ccccc2)CC1)S(=O)(=O)c1cccs1`, -17.7%. Take `O=C(NNC(=S)NC1CC2CCC1C2)c1ccc(Cl)cc1` (stereo not given): the inhibition is -16.9%. With `CN(C)CCNC(=O)Cc1ccc([N+](=O)[O-])cc1`, the inhibition is -6.79%. The result for `O=C1CCCC(O)=C1N=Nc1ccc2ncsc2c1` reads 3.62%. The figure for `OCCN(Cc1ccccc1)Cc1ccc(Cl)cc1` is 42.7%; for `S=c1[nH]nc(-c2ccco2)n1/N=C/c1ccccc1` it is -2.42%. The figure for `Cc1ccc(-c2nc(SCC(=O)Nc3ccccc3OC(F)F)c3c(C)c(C(=O)O)sc3n2)cc1` is 80.4% (active).

As to `CC(C)Nc1nnc(SCC(=O)/C=C2\N(C)c3ccccc3C2(C)C)s1`, the inhibition is 0.42%. The result for `COc1ccc(N2CCN(Cc3ccc(Br)s3)CC2)cc1` reads 79.9% (active); that for `C[C@@H]1C[C@@H]2O[C@H]2/C=C\C=C\C(=O)Cc2c(Cl)c(O)cc(O)c2C(=O)O1`, -2.99%; that for `Cc1ccc(C(=O)/C=C/Nc2ccc(S(=O)(=O)Nc3onc(C)c3C)cc2)cc1`, -24.4%. On to `O=C(CCc1ccccc1)NCc1cccnc1`, for which the inhibition was -1.29%. The result for `CCOc1ccc(N=C2SC(C(=O)O)CC(=O)N2C)cc1` (stereo not given) reads 13.2%. The result for `Cc1cc(NC(=O)CSc2nc(C(C)C)nc3sc4c(c23)CCC(C)C4)no1` (stereo not given) reads 2.28%; that for `Brc1ccc2c(c1)[C@H]1OCC[C@H]1[C@@H](c1cccs1)N2`, 4.8%. The figure for `CCc1cc2c(N3CCN(c4nnc(CC)s4)CC3)ncnc2s1` is 76.6% (active); for `Cc1ccc(C(C)NC(=O)Cn2nc(C)c([N+](=O)[O-])c2C)cc1` (stereo not given) it is 5.36%.

With `O=C(CN1CCCCC1)Nc1ccccc1Cl`, the inhibition is -5.94%. Regarding `Cc1cccc(NC(=S)NCCc2ccc(F)cc2)c1C`, the inhibition was 1.39%. The result for `Cc1cc(OCCCCOc2ccc(C#N)cc2)ccc1[N+](=O)[O-]` reads -4.45%; that for `O=C(NCc1cccs1)c1cc(-c2ccccn2)nc2ccc(Br)cc12`, 90.8% (active); that for `O=C(c1ccco1)N1CCN(CCOc2ccccc2)CC1`, -0.94%. The result for `O=c1c(-c2ccccc2)coc2c(CN3CCOCC3)c(O)ccc12` reads 81.7% (active); that for `COc1ccc(-c2csc(Cc3nc(O)cs3)n2)cc1`, -15.6%. Take `Cc1cc(=O)[nH]c(=S)[nH]1`: the inhibition is 0.3%. The figure for `CCOC(=O)c1c(NC(=O)c2cccs2)sc(C)c1C` is 10.5%; for `N#Cc1ccc(C(c2nnnn2CCc2ccccc2)N2CCCCCC2)cc1` (stereo not given) it is 4.83%. The figure for `CNc1ccc(NC(C)=O)cc1[N+](=O)[O-]` is 5.82%. Take `COc1cc(C(=O)N(Cc2ccc(N(C)C)cc2)C2CCS(=O)(=O)C2)cc(OC)c1OC` (stereo not given): the inhibition was 94.9% (active).

As to `Cn1cc(/C=C/C(=O)N2CCCC(C(=O)c3ccc(C(F)(F)F)cc3)C2)cn1` (stereo not given), the inhibition was -7.47%. `O=C(NC(=S)N1CCN(Cc2ccccc2)CC1)c1ccccc1`: the inhibition is -19.4%.

As for `O=C(N/N=C/c1ccccn1)c1cccnc1`, the inhibition was -10.3%. As for `CCOC(=O)N1CCN(CC(=O)n2c(C)c(C)c3ccccc32)CC1`, the inhibition is 71.6% (active).

For `CCOc1ccc(C(=O)N(Cc2ccc(N(C)C)cc2)C2CCS(=O)(=O)C2)cc1` (stereo not given), the inhibition is -6.02%. The result for `Cc1nc2ccccc2nc1N/N=C/c1ccc(O)cc1O` reads -9.43%. Take `CSc1n[nH]c(=S)n1N`: the inhibition is -10%. The figure for `O=S1(=O)C=C(SCCN2CCCC2)c2ccccc21` is 71.3% (active); for `CN(C)N=Nc1ccc2nc[nH]c2c1` it is -55.4%. The figure for `COc1ccc(CNC(=O)C2CCN(S(C)(=O)=O)CC2)cc1` is -4.78%; for `COc1ccc(-c2nc3n(c2Br)CCC3)cc1` it is 73.6% (active); for `Cc1cc(NC(=O)c2cnn3cccnc23)n(-c2ccccc2)n1` it is 7.08%.

As to `COc1ccc(/C=C(\NC(=O)c2ccc(OCC(C)C)cc2)C(=O)OCc2ccco2)cc1`, the inhibition is 2.32%.

For the molecule `Cc1nn(CC2CC2)c(=O)n1N(C)c1ncc(C(F)(F)F)cc1Cl`, the inhibition was -11.7%. As to `COCc1c(N)c(C)nc(Cl)c1C#N`, the inhibition was -17%.

In the case of `N/C(=N\OC(=O)COc1ccc([N+](=O)[O-])cc1)c1ccc(Br)cc1`, the inhibition was 2.68%. The result for `Cc1ccc(C)c(SCc2nc3sc(C(=O)O)c(C)c3c(=O)[nH]2)c1` reads 0.11%; that for `COc1cc(OC)c(/C=N/NC(=O)c2ccc([N+](=O)[O-])cc2)cc1Br`, 5.09%. The result for `CCOC(=O)CN(C(=O)COc1nc(C)cc(C)c1C#N)c1ccc(Cl)cc1` reads -3.15%; that for `Cc1ccc(CN2CCN(Cc3ccc(OCCO)cc3)CC2CCO)o1` (stereo not given), -4.12%; that for `COc1ccc(CCn2nnnc2C(c2ccccc2)N2CCN(C)CC2)cc1OC` (stereo not given), 82.9% (active). The figure for `O=[N+]([O-])c1ccc(N=Cc2c(O)ccc3ccccc23)cc1` is 2.73%.

With `CCC(=O)Nc1ccc(S(=O)(=O)NCC2CCCO2)cc1` (stereo not given), the inhibition is -9.79%. `O=C(NCc1cccnc1)c1cnc2ccccc2n1`: the inhibition was 13.6%.

As for `O=C(NNc1cc(Cl)cc(Cl)c1)c1c(F)cccc1Cl`, the inhibition was -1.3%. The result for `COc1ccccc1CNC(=O)C1CCN(c2nc3ccccc3o2)CC1` reads -3.16%. Turning to `O=Cc1ccc(OCc2cn3ccccc3n2)cc1`, the inhibition was -3.57%.

As for `CCOC(=O)C1CCCCN1Cc1ccc(OC)c(OC)c1OC` (stereo not given), the inhibition was 79.9% (active).

`FC(F)(F)c1nc(-c2ccccc2)ncc1-c1nnnn1-c1ccccc1`: the inhibition was 13.7%. The result for `O=C(Nc1ccc(Cl)cn1)c1cnn2cccnc12` reads 81.6% (active); that for `COc1cc(NC(=S)NCCSc2ccc(C)cc2)cc(OC)c1`, -12.2%. The figure for `c1ccc(-c2ccccc2OCCN2CCCCC2)cc1` is 40.5%; for `Cc1[nH]nc(SCC(=O)NCC(C)C)c1[N+](=O)[O-]` it is 94% (active); for `C/C=C(/C)C(=O)Nc1cccc(C2=NOC3(C2)C[C@@H](C(N)=O)N(C(=O)C2(C)CC2)C3)c1` (stereo not given in full) it is -2.68%.

As for `COc1cc(NC(=O)c2cncc(-c3ccc(C#N)cc3)c2)cc(C(=O)Nc2cccc(C(F)(F)F)c2)c1`, the inhibition is 23%.

With `COc1ccc(C)cc1S(=O)(=O)Nc1cccc(Cl)c1Cl`, the inhibition was -10%. For `COc1cc(/C=N/N=C(\N)c2nonc2N)cc(OC)c1OC`, the inhibition was -22.2%.

As for `COc1ccc(OC(C)C(=O)NCCc2nc3ccccc3[nH]2)cc1` (stereo not given), the inhibition was 4.28%. For the molecule `COc1ccc(-c2c(C(C)=O)c(C)nc3sc4c(=O)n(-c5ccc(C)cc5)nnc4c23)cc1`, the inhibition is 81.2% (active). As to `Cc1ccc(N2C(=O)CC(N3CCSCC3)C2=O)c(C)c1` (stereo not given), the inhibition is 0.9%.

With `CCCCCCNS(=O)(=O)c1ccccc1Br`, the inhibition was -7.16%. With `Fc1ccccc1/C=N/n1c(-c2cccnc2)n[nH]c1=S`, the inhibition is 0.38%. With `CN(C)S(=O)(=O)c1cccc(-c2nn(-c3ccccc3)cc2/C=C2\SC(=S)N(CC(=O)O)C2=O)c1`, the inhibition is 12%. The result for `Cc1ccsc1/C=N/NC(=O)Cc1cc(=O)[nH][nH]1` reads -22.4%. Turning to `O=C(Nc1ccccc1)N1CCN(C(=O)Nc2ccccc2)CC1`, the inhibition was -1.69%. In the case of `CCOC(=O)C1CCN(S(=O)(=O)c2cc(F)ccc2OC)CC1`, the inhibition is -7.19%. The figure for `COCc1cc(C)nc2sc3c(=O)n(-c4cccc5ccccc45)nnc3c12` is 5.95%; for `COc1cc(/C=N\NC(=O)c2nonc2N)c(OC)cc1Br` it is 71.1% [fluorescence artefact?] (active). For the molecule `CCCCn1c(=S)[nH]c2ccccc2c1=O`, the inhibition was 10.7%.

As to `COc1ccc(C(=O)N(Cc2ccc(N(C)C)cc2)C2CCS(=O)(=O)C2)cc1` (stereo not given), the inhibition is -0.9%. In the case of `CCN(c1ccccc1)S(=O)(=O)c1ccc(NC(=O)C(C)(C)C)cc1`, the inhibition is 4.53%. The figure for `CC(Sc1nc2c([nH]c3ccccc32)c(=O)n1C)c1ccccc1` (stereo not given) is 98.1% (active). As for `CC(=O)c1ccc(NC(=O)c2ccc3c(Cl)c4c(nc3c2)CCCC4)cc1`, the inhibition was 73.9% (active).
